These results are taken from PubChem BioAssay (NCATS).

Active and inactive are the calls of the source. Calls follow the shape of the dose curve; as a rule, active = well fitted curve in the direction sought with a large enough effect; inconclusive = small, poorly fitted or top-dose-only effect, or another doubt; inactive = no such curve, though single readings can be large or run the other way.

Sequence of Alpha-galactosidase (Coffea arabica) (Q42656 whole entry, looked up): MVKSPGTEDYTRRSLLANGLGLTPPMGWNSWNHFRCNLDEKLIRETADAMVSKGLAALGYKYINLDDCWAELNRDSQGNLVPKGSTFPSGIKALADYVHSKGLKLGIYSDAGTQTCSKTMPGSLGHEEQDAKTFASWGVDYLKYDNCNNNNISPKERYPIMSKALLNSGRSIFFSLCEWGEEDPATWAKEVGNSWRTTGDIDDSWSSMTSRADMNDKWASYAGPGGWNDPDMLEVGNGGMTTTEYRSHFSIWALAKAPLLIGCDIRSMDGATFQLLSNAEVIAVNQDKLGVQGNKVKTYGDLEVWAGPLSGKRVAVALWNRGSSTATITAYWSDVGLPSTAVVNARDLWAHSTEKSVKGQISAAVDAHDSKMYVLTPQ

The assay addresses Alpha-galactosidase (Coffea arabica) (UniProt Q42656). The assay is described as follows: Counterscreen for Glucocerebrosidase Inhibitors: qHTS Assay for Coffee Bean alpha-Galactosidase at pH 4.5 (AID 957). The settings on record: purified coffee bean alpha-galactosidase, fluorogenic substrate; series mostly up to 76.9 µM. An excerpt:
NIH Chemical Genomics Center [NCGC]
NIH Molecular Libraries Screening Centers Network [MLSCN]
PI Name: Zheng, Wei [NIH]
Alpha-galactosidase is a homodimeric glycoprotein that hydrolyzes the terminal alpha-galactosyl moieties from glycolipids and glycoproteins. Deficiency of this enzyme results in Fabry Disease with progressive accumulation of globotriaosylceramide and other glycosphingolipids in vascular endothelial cells that causes renal failure, myocardial infarction and stroke, and premature death in patients. It has reported that the improper folding and trafficking of alpha-galactosidase resulted from the genetic mutations may account for a significant numbers of Fabry patients. […] We optimized this coffee bean alpha-galactosidase assay in 1536-well plate format as a counter-screen assay for identifying the selective small molecule inhibitors of other lysosomal enzymes.
NCGC Assay Protocol Summary:
This is a fluorogenic enzyme assay with 4-Methylumbelliferyl alpha-D-galactopyranoside as the substrate and green coffee bean […] (from Sigma-Aldrich) as the enzyme preparation. Upon the hydrolysis of this fluorogenic substrate, the resulting product, […]. 4-Methyllumbelliferone, can be excited at 365 nm and emits at 440 nm which can be detected by a standard fluorescence plate reader. Data were normalized to the controls for basal activity (without enzyme) and 100% activity (with enzyme). In the AC50 values were determined from concentration-response data modeled with the standard Hill equation.
Assay buffer: 50 mM citric acid, 0.005% Tween-20, pH 4.5. (pH 5.9 is an optimal condition for this enzyme assay. This assay in pH 4.5 is used for comparison the inhibitor activities with the human alpha-galactosidase assay)
1536-well assay protocol for the coffee bean alpha-galactosidase:
(1) Add 2 ul/well of enzyme (2 nM final)
(2) Add 23 nL compounds in DMSO solution. The final titration was 0.7 nM to 77 uM.
(3) Add 1 ul of substrate (80 uM final)
(4) Incubate at room temperature for 20 min.
(5) Add 2 ul stop solution (1M NaOH and 1M Glycine mixture, pH 10)
(6) Detect the assay plate in a ViewLux plate reader (PerkinElmer) with Ex=365 nm and Em=440nm.
Keywords: Alpha-galactosidase, Fabry Disease, pharmacological chaperone, chaperone therapy, high throughput screening, alpha-galactosidase inhibitor, MLSMR, MLSCN, NIH Roadmap, qHTS and NCGC
In general terms: The purpose of a counterscreen is to sort out artefacts and off-target activity.
Turning to `CC[C@@]1(c2ccc(N)cc2)CCC(=O)NC1=O`, the result was inactive.
Under `NNCc1cccc(O)c1` stands “inactive”; under `O=C(OC1CCN(CCCl)CC1)C(c1ccccc1)c1ccccc1`, “inactive”.
To `NC[C@H](O)c1ccc(O)cc1` belongs “inactive”; to `COc1ccc2c(c1OC)C(=O)O[C@H]2[C@H]1c2cc3c(cc2CCN1C)OCO3`, “inactive”; to `C[C@H]1OC[C@@H](C[N+](C)(C)C)O1`, “inactive”.
To `CC(C)N(CC[C@@](C(N)=O)(c1ccccc1)c1ccccn1)C(C)C` belongs “inactive”; to `Cc1cc(N)c2ccccc2[n+]1CCCCCCCCCC[n+]1c(C)cc(N)c2ccccc21`, “inactive”.
For `CS(=N)(=O)CC[C@@H](N)C(=O)O` (stereo partly drawn), the compound was classed as inactive.
With `CCCN(CCC)C(=O)Cc1c(-c2ccc(Cl)cc2)nc2c(Cl)cc(Cl)cn12`, the call was inactive.
To `CN(CCOc1ccc(C[C@H](Nc2ccccc2C(=O)c2ccccc2)C(=O)O)cc1)c1ccccn1` belongs “inactive”; to `C[C@]12CC[C@H](O)C[C@@H]1CC[C@H]1[C@H]2CC[C@]2(C)C(=O)CC[C@@H]12`, “inactive”.
To `CC[C@H]1C(=O)OC[C@H]1Cc1cncn1C` belongs “inactive”; to `COc1cc(OC)c(/C=C2/C(=O)Nc3ccccc32)c(OC)c1`, “inactive”; to `CCCCN1C2CCC1CC(OC(c1ccc(F)cc1)c1ccc(F)cc1)C2` (stereo not drawn), “inactive”.
With `NC(N)=NN=Cc1c(Cl)cccc1Cl`, the outcome was inactive.
Under `C#CCN(C)[C@@H](C)Cc1ccccc1` stands “inactive”; under `CNC(=O)Oc1ccc2c(c1)[C@@]1(C)CCN(C)[C@@H]1N2C`, “inactive”; under `S=C(S)N1CCCC1`, “inactive”.
To `NCC#Cc1ccccc1` belongs “inactive”.
As for `C[C@@](Cc1ccc(O)c(O)c1)(NN)C(=O)O`, the call was inactive.
Consider `C[N+]1(C)[C@@H]2CC[C@H]1CC(OC(=O)[C@@H](CO)c1ccccc1)C2` (stereo partly drawn), for which the result was inactive.
With `C[C@H](NC(C)(C)C)C(=O)c1cccc(Cl)c1`, the result was inactive.
Under `CCc1c(C(=O)OC)ncc2[nH]c3cc(OC)c(OC)cc3c12` stands “inactive”; under `CC(C)C[C@H]1C(=O)N2CCC[C@@H]2[C@]2(O)O[C@](NC(=O)[C@H]3C=C4c5cccc6[nH]c(Br)c(c56)C[C@H]4N(C)C3)(C(C)C)C(=O)N12`, “inactive”.
To `COc1cc(C=C(C#N)C#N)cc(O)c1O` belongs “inactive”; to `COc1ccc(OC)c([C@H](O)[C@H](C)N)c1`, “inactive”.
To `CC(C)=CCC/C(C)=C/CC/C(C)=C/CSc1ccccc1C(=O)O` belongs “inactive”; to `N#C/C(=C\c1ccc(O)c(O)c1)C(N)=S`, “inactive”; to `CC[N+](C)(C)Cc1ccccc1Br`, “inactive”.
Consider `CCCCCCC(C)(C)c1ccc([C@@H]2C[C@H](O)CC[C@@H]2CCCO)c(O)c1`, for which the compound was called inactive.
On to `COc1cc([C@H]2c3cc4c(cc3[C@@H](O)[C@@H]3COC(=O)[C@H]23)OCO4)cc(OC)c1OC`, for which the outcome was inactive.
To `CN1CC[C@]2(C)c3cc(O)ccc3N(C)[C@@H]12` belongs “inactive”.
